Assay results as given in article PMC7862700, “An all-to-all approach to the identification of sequence-specific readers for epigenetic DNA modifications on cytosine”.

How the values were obtained:
Assay in all cases: DAPPL (digital affinity profiling via proximity ligation, sequencing); 10 mM Tris-HCl pH 7.5, 50 mM NaCl, 1 mM DTT, 4% glycerol, room temperature, 30 min; GST-TFs on glutathione beads, 16-mer random dsDNA library, 0.1% formaldehyde crosslink after washing; high values mean tight binding
FEV = target: T1, FEV (Homo sapiens, UniProt Q99581 1-238); conditions: protein: recombinant; tags: N-terminal GST; dsDNA, one strand shown
T1 sequence: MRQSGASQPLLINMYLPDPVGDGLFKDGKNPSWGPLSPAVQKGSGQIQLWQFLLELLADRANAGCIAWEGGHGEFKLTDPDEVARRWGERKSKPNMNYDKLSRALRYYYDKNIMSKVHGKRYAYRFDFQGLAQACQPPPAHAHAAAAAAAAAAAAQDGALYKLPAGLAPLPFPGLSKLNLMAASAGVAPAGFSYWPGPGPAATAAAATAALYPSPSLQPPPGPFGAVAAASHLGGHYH
In short: (§1)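 GST fusions of human transcription factors were expressed in yeast and captured with glutathione beads. Once given DNA barcodes and pooled alongside a tag-only sample, they were incubated for 30 min at room temperature with 200 nmole of a random double-stranded 16-mer DNA library in Tris/NaCl/DTT/glycerol buffer, then washed, crosslinked (0.1% formaldehyde), proximity-ligated, PCR-amplified and sequenced on an Illumina NextSeq500. The binding signal of each hexamer is its read frequency for a factor divided by its frequency for the tag-only sample.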

ETV5 = ETV5 (Homo sapiens, UniProt P41161 1-510); conditions: protein: recombinant; tags: N-terminal GST; dsDNA, one strand shown
ETV5, sequence (P41161 whole entry): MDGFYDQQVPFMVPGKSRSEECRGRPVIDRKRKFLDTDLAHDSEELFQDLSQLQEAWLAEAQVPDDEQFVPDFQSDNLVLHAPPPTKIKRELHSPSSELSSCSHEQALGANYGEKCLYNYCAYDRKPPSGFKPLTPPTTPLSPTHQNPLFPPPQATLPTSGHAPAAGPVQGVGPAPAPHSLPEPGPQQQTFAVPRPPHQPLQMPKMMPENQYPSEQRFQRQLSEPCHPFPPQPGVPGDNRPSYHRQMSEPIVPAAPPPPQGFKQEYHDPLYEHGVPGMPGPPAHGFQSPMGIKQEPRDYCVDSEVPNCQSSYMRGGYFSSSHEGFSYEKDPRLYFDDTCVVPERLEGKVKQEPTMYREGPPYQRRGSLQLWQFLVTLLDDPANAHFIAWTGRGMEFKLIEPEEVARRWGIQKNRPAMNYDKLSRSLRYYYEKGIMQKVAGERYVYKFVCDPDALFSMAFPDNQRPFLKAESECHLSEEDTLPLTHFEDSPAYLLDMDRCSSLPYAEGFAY
In short: as §1

HSF1 = HSF1 (Homo sapiens, UniProt Q00613 1-529); conditions: protein: recombinant; tags: N-terminal GST; chain copies: 3; dsDNA, one strand shown
HSF1, sequence (Q00613 whole entry): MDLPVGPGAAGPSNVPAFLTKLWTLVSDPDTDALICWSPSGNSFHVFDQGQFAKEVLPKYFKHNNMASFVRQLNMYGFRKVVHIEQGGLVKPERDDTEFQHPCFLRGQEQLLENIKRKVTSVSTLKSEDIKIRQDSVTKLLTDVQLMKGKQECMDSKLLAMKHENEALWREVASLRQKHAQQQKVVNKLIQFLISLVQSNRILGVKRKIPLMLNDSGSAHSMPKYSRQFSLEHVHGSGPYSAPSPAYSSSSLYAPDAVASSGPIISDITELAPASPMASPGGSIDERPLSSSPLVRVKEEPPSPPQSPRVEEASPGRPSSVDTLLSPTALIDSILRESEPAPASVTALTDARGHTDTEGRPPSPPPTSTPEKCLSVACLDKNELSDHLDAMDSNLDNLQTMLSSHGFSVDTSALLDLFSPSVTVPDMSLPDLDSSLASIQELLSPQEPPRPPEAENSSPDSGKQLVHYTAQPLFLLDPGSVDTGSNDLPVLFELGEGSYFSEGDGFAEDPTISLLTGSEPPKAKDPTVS
In short: as §1

SPIC = target: T2, SPIC (Homo sapiens, UniProt Q8N5J4 1-248); conditions: protein: recombinant; tags: N-terminal GST; dsDNA, one strand shown
T2 sequence: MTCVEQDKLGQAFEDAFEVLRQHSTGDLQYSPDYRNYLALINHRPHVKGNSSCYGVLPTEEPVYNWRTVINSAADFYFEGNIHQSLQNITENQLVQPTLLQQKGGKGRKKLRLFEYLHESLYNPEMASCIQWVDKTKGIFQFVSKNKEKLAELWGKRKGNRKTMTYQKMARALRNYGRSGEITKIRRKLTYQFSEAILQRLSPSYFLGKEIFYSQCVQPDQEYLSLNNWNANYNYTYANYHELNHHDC
In short: as §1

ELF4 = ELF4 (Homo sapiens, UniProt Q99607 1-663); conditions: protein: recombinant; tags: N-terminal GST; dsDNA, one strand shown
ELF4, sequence (Q99607 whole entry): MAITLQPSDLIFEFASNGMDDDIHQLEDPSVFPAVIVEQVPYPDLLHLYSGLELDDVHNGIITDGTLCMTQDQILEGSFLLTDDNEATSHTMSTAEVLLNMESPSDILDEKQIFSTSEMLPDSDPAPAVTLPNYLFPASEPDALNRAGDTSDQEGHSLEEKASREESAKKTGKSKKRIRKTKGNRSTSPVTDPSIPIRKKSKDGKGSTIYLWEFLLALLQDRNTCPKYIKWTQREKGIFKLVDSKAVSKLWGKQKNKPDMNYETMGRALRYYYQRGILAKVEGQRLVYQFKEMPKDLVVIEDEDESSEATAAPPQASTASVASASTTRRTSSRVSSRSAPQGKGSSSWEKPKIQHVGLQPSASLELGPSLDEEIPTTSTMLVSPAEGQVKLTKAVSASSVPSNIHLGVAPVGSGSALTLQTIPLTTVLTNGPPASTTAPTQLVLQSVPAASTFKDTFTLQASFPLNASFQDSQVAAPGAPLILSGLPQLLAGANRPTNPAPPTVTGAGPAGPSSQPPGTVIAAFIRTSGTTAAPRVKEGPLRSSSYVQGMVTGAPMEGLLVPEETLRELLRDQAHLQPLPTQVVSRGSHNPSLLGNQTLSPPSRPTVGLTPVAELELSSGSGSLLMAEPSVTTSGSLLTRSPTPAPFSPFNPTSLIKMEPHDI
In short: as §1

ELK4 = target: T3, ELK4 (Homo sapiens, UniProt P28324-2 1-405); conditions: protein: recombinant; tags: N-terminal GST; dsDNA, one strand shown
T3 sequence: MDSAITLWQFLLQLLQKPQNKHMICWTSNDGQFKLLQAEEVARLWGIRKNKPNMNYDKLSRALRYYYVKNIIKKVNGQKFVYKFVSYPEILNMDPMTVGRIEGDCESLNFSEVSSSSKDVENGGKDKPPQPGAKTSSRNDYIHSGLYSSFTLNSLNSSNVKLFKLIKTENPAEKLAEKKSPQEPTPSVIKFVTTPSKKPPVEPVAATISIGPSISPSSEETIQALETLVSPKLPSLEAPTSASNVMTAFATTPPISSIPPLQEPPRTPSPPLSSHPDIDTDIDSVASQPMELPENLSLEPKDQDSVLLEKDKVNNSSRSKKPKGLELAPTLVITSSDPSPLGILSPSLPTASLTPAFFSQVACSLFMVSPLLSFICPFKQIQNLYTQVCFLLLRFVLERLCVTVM
In short: as §1

ETV2 = target: T4, ETV2 (Homo sapiens, UniProt O00321 1-342); conditions: protein: recombinant; tags: N-terminal GST; dsDNA, one strand shown
T4 sequence: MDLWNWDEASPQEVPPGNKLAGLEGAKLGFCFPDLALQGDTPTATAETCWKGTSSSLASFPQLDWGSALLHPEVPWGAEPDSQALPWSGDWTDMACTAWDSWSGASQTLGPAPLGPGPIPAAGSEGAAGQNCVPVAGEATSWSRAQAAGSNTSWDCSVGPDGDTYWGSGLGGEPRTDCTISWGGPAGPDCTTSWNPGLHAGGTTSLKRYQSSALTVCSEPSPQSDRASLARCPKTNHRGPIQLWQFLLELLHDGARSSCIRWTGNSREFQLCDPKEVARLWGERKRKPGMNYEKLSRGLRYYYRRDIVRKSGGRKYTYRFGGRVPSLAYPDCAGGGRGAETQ
In short: as §1

ELF3 = target: T5, ELF3 (Homo sapiens, UniProt P78545 1-371); conditions: protein: recombinant; tags: N-terminal GST; dsDNA, one strand shown
T5 sequence: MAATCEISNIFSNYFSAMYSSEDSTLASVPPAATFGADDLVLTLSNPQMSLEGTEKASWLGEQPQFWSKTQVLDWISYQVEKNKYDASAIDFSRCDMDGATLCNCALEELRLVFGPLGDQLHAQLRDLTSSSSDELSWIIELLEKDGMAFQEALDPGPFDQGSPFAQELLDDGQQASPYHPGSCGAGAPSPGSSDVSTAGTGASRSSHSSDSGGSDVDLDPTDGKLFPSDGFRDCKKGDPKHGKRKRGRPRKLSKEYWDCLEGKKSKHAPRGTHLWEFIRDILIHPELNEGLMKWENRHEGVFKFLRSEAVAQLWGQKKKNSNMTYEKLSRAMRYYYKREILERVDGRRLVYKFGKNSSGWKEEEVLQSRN
In short: as §1

CRX = CRX (Homo sapiens, UniProt O43186 1-299); conditions: protein: recombinant; tags: N-terminal GST; dsDNA, one strand shown
CRX, sequence (O43186 whole entry): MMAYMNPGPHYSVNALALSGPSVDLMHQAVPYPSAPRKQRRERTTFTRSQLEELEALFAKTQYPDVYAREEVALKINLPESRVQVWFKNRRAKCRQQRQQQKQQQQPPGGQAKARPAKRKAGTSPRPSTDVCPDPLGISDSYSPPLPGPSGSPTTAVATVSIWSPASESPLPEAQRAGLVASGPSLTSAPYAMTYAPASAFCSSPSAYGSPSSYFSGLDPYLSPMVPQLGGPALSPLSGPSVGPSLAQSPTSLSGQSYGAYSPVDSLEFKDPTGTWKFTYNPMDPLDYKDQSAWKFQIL
In short: as §1

ETV1 = ETV1 (Homo sapiens, UniProt P50549 1-477); conditions: protein: recombinant; tags: N-terminal GST; dsDNA, one strand shown
ETV1, sequence (P50549 whole entry): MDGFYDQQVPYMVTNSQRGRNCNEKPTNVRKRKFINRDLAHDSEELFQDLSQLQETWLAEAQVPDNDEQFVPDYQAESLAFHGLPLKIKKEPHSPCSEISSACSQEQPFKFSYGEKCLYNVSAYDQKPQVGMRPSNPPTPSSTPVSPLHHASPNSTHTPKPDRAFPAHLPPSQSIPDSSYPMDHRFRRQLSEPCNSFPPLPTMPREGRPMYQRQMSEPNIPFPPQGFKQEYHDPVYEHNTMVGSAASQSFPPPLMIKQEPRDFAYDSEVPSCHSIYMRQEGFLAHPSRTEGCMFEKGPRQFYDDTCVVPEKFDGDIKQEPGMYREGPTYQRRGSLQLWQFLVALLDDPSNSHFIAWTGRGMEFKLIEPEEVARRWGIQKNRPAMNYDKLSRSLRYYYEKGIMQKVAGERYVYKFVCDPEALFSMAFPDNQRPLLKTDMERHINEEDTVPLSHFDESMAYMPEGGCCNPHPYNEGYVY
In short: as §1

ERF = target: T6, ERF (Homo sapiens, UniProt P50548 1-548); conditions: protein: recombinant; tags: N-terminal GST; dsDNA, one strand shown
T6 sequence: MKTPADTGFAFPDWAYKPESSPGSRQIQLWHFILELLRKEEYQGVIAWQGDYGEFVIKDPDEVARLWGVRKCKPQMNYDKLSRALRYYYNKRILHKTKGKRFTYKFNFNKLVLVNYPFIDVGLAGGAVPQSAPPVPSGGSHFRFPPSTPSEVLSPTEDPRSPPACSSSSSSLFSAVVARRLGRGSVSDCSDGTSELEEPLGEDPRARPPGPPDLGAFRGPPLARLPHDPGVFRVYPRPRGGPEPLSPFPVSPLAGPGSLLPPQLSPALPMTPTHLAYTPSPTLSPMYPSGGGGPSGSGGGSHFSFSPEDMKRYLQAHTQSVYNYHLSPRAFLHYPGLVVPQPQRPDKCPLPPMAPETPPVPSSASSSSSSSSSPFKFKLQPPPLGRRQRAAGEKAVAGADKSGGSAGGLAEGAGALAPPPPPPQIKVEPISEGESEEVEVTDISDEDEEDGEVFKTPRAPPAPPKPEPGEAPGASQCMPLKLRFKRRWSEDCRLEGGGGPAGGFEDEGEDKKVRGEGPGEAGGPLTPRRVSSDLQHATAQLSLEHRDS
In short: as §1

ETV3L = target: T7, ETV3L (Homo sapiens, UniProt Q6ZN32 1-361); conditions: protein: recombinant; tags: N-terminal GST; dsDNA, one strand shown
T7 sequence: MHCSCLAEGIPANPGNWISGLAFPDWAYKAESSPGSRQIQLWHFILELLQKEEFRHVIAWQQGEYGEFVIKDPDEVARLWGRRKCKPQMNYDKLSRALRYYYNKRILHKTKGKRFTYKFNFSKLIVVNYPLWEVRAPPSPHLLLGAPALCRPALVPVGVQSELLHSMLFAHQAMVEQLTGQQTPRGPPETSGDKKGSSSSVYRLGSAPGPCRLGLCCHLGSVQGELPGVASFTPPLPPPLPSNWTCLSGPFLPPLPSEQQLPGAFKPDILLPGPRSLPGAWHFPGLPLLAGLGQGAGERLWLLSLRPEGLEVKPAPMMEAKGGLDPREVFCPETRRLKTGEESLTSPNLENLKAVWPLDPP
In short: as §1

ETS2 = target: T8, ETS2 (Homo sapiens, UniProt P15036 1-469); conditions: protein: recombinant; tags: N-terminal GST; dsDNA, one strand shown
T8 sequence: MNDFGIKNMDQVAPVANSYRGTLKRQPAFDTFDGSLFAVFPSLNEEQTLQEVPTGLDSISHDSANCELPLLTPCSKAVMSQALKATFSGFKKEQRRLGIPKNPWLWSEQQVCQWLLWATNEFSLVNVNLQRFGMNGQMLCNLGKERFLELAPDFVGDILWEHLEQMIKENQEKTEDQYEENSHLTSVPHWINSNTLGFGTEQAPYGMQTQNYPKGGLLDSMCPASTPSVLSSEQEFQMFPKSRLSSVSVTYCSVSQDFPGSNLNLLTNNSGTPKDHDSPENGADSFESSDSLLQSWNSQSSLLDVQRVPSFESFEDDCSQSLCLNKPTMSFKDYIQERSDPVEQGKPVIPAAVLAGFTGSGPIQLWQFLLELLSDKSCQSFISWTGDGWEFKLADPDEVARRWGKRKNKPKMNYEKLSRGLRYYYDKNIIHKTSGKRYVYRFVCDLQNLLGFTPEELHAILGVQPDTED
In short: as §1

SPDEF = target: T9, SPDEF (Homo sapiens, UniProt O95238 1-335); conditions: protein: recombinant; tags: N-terminal GST; dsDNA, one strand shown
T9 sequence: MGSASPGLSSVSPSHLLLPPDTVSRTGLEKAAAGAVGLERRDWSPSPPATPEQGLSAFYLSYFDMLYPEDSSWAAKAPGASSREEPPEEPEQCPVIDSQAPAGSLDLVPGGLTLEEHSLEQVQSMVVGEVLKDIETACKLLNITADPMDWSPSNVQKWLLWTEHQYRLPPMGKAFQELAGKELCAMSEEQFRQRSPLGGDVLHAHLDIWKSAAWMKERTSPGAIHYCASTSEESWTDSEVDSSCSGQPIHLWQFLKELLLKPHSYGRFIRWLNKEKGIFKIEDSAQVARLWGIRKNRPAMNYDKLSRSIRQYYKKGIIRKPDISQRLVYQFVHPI
In short: as §1

ETV7 = target: T10, ETV7 (Homo sapiens, UniProt Q9Y603 1-341); conditions: protein: recombinant; tags: N-terminal GST; dsDNA, one strand shown
T10 sequence: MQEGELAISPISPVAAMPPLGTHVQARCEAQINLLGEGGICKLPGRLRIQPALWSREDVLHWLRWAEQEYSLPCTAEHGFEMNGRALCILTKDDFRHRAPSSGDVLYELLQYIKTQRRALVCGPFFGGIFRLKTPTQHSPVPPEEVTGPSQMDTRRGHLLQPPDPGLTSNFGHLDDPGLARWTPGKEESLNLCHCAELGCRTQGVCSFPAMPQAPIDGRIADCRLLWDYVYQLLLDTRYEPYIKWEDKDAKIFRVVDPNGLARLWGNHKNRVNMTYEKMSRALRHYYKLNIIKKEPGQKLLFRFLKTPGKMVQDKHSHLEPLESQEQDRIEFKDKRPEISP
In short: as §1

ELF5 = target: T11, ELF5 (Homo sapiens, UniProt Q9UKW6-2 1-255); conditions: protein: recombinant; tags: N-terminal GST; dsDNA, one strand shown
T11 sequence: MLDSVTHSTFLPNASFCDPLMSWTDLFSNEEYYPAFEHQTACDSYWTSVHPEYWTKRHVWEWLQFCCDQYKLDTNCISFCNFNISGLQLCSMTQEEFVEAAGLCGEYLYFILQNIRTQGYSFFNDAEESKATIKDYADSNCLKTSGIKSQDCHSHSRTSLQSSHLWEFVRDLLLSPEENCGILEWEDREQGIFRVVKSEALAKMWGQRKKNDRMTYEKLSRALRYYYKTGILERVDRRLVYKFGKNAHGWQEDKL
In short: as §1

ETV3 = target: T12, ETV3 (Homo sapiens, UniProt P41162-2 1-143); conditions: protein: recombinant; tags: N-terminal GST; dsDNA, one strand shown
T12 sequence: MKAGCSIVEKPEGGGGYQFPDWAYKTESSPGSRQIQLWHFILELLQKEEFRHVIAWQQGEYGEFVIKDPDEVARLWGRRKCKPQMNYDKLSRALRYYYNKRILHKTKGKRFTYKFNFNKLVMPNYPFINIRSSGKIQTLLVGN
In short: as §1

ETV6 = ETV6 (Homo sapiens, UniProt P41212 1-452); conditions: protein: recombinant; tags: N-terminal GST; dsDNA, one strand shown
ETV6, sequence (P41212 whole entry): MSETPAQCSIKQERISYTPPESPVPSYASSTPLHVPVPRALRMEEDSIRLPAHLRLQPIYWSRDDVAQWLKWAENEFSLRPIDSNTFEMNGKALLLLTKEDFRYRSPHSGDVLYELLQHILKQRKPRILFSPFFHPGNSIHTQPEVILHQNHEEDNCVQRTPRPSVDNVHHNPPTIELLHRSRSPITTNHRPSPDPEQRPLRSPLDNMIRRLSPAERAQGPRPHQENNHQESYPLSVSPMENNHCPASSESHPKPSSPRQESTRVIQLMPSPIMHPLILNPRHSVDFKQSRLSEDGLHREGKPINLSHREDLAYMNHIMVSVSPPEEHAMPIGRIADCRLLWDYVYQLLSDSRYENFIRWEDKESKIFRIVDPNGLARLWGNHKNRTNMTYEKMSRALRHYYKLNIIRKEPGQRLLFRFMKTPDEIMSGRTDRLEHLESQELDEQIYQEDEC
In short: as §1

ATTAAT
binding signal (FEV): 1.16 fold enrichment (6-mer frequency, TF over GST control)
binding signal (ETV5): 1.26 fold enrichment (6-mer frequency, TF over GST control)
binding signal (HSF1): 2.47 fold enrichment (6-mer frequency, TF over GST control)
binding signal (SPIC): 1.18 fold enrichment (6-mer frequency, TF over GST control)
binding signal (ELF4): 1.19 fold enrichment (6-mer frequency, TF over GST control)
binding signal (ELK4): 1.23 fold enrichment (6-mer frequency, TF over GST control)
binding signal (ETV2): 1.25 fold enrichment (6-mer frequency, TF over GST control)
binding signal (ELF3): 1.05 fold enrichment (6-mer frequency, TF over GST control)
binding signal (CRX): 3.95 fold enrichment (6-mer frequency, TF over GST control)
binding signal (ETV1): 1.25 fold enrichment (6-mer frequency, TF over GST control)
binding signal (ERF): 1.25 fold enrichment (6-mer frequency, TF over GST control)
binding signal (ETV3L): 1.18 fold enrichment (6-mer frequency, TF over GST control)
binding signal (ETS2): 1.27 fold enrichment (6-mer frequency, TF over GST control)
binding signal (SPDEF): 1.23 fold enrichment (6-mer frequency, TF over GST control)
binding signal (ETV7): 1.21 fold enrichment (6-mer frequency, TF over GST control)
binding signal (ELF5): 1.18 fold enrichment (6-mer frequency, TF over GST control)
binding signal (ETV3): 1.25 fold enrichment (6-mer frequency, TF over GST control)
binding signal (ETV6): 1.3 fold enrichment (6-mer frequency, TF over GST control)
